The campaign covered roughly 54,000 sequences. About 2,800 (5.2%) were called active. Rule as the data show it: active = GI50 up to about 1.1 µM and inactive = higher. This excerpt belongs to a sample that is enriched for actives. Measured potencies and affinities stand elsewhere.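 Five concentrations, 48 hours, 96-well plates. The concentration for 50% growth inhibition is given as GI50.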

For this experiment, the system named is NCI-H226. Description: NCI tumour cell line growth inhibition, 48 h.
TRIBUTYLCHLOROSTANNANE, CHEMBL1088186 had a GI50 of 0.21 µM.

These data come from ChEMBL document CHEMBL1201862, “PubChem BioAssay data set” (2004).
